The source of these data is PubChem BioAssay (NCI).

Among the test systems are SR leukemia; RPMI-8226 leukemia; OVCAR-8 ovarian; OVCAR-5 ovarian; OVCAR-4 ovarian; SK-OV-3 ovarian; IGROV1 ovarian; OVCAR-3 ovarian; HS 578T breast; NCI/ADR-RES ovarian; T-47D breast; BT-549 breast; MDA-MB-435 melanoma; SW-620 colon; MCF7 breast; HCT-116 colon; HCC-2998 colon; KM12 colon; MDA-MB-468 breast.
Assay in all cases: NCI-60 one-dose screen, 48 h (100 = growth as untreated, 0 = no growth, -100 = all killed)
Common to all, as to details: 10 µM unless noted

The panel holds about 83,000 compounds, 20% with a hit somewhere; the sample as a whole holds those more often.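 Plates (96-well) were seeded with cells, treated with compound at one concentration, and incubated for 48 hours before percent growth was determined.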 Unmarked numbers belong to inactive results. The source made the active and inactive calls. How the source made its calls: active means growth percent below 10; inactive means the rest.

As to `CS(=O)(=O)Nc1cccc(-n2cnc3cc(-c4ccc(O)cc4)ccc32)c1`, the growth in the test on SR leukemia was 32.1%; in the test on RPMI-8226 leukemia, 27.2%; in the test with OVCAR-8 ovarian, 30.8%; in the test with OVCAR-5 ovarian, 56%; with OVCAR-4 ovarian it was 67.1%; in the test on SK-OV-3 ovarian, 35.6%. Also, the growth is 57.7% in the test on IGROV1 ovarian; 30.7% in the test on OVCAR-3 ovarian; 40.8% in the test on HS 578T breast; 29.8% in the test on NCI/ADR-RES ovarian; 49.1% in the test on T-47D breast; 49.9% with BT-549 breast. Besides, the growth with MDA-MB-435 melanoma was -37.6% (active); in the test with SW-620 colon, 46.2%; in the test with MCF7 breast, 23.6%; with HCT-116 colon it was 33.5%; in the test with HCC-2998 colon, 63.9%; in the test with KM12 colon it was 26.6%. In the test with MDA-MB-468 breast, the growth is 6.92% (active).

Regarding `CN1C(=O)C(O)(CC(=O)c2cc3ccccc3oc2=O)c2ccccc21` (stereo not drawn), the growth in the test on SR leukemia is 71.3%; in the test on RPMI-8226 leukemia it was 97.6%; with OVCAR-8 ovarian it was 107%; with OVCAR-5 ovarian it was 107%; with OVCAR-4 ovarian, 99.9%; in the test with SK-OV-3 ovarian it was 94.9%. The growth was 97.7% in the test on IGROV1 ovarian; 90.5% in the test on OVCAR-3 ovarian; 99% in the test with HS 578T breast; 98.7% in the test on NCI/ADR-RES ovarian; 103% with T-47D breast; 105% in the test on BT-549 breast. For the same molecule, the growth was 110% in the test on MDA-MB-435 melanoma; 101% with SW-620 colon; 67.1% with MCF7 breast; 92.7% with HCT-116 colon; 109% in the test with HCC-2998 colon; 96.9% in the test with KM12 colon. Also, the growth in the test on MDA-MB-468 breast was 82.6%.

On to `CCC(=O)c1c2c(c3ccc4c5ccccc5ccc4n13)C(=O)c1ccccc1C2=O`, for which the growth in the test on SR leukemia is 71.8%; in the test with RPMI-8226 leukemia, 95.8%; with OVCAR-8 ovarian, 96.1%; with OVCAR-5 ovarian, 122%; with OVCAR-4 ovarian it was 88.2%; in the test with SK-OV-3 ovarian, 105%. Also, the growth in the test with IGROV1 ovarian is 75.6%; in the test with OVCAR-3 ovarian, 75.9%; in the test on HS 578T breast, 96.7%; with NCI/ADR-RES ovarian, 90.8%; in the test on T-47D breast, 87.2%; with BT-549 breast, 114%. The growth in the test with MDA-MB-435 melanoma was -89.8% (active); in the test with SW-620 colon it was 88.5%; in the test with MCF7 breast, 54%; in the test on HCT-116 colon, 92.6%; in the test with HCC-2998 colon, 65.4%; in the test with KM12 colon it was 68.9%. In addition, the growth in the test with MDA-MB-468 breast was 88.6%.

As to `CC[C@@]12CC(C(=O)OC)=C3Nc4cc5c(cc4[C@@]34CCN(C[C@H]3O[C@H]31)[C@@H]24)[C@@H]1[C@H](O5)[C@@H](O)[C@@]2(CC)CC(C(=O)OC)=C3Nc4cc(O)ccc4[C@@]34CCN1[C@@H]24`, the growth in the test on SR leukemia is -29.6% (active); with RPMI-8226 leukemia, -9.59% (active); in the test with OVCAR-8 ovarian it was 2.33% (active); in the test on OVCAR-5 ovarian it was -74.7% (active); in the test on OVCAR-4 ovarian, -39% (active); with SK-OV-3 ovarian, -32.4% (active). Also, the growth with IGROV1 ovarian is -65.8% (active); with OVCAR-3 ovarian it was -15.7% (active); in the test with HS 578T breast, 6.27% (active); in the test on NCI/ADR-RES ovarian it was 6.74% (active); in the test on T-47D breast it was -37.5% (active); with BT-549 breast, -87.6% (active). In addition, the growth in the test with MDA-MB-435 melanoma is -54.3% (active); in the test with SW-620 colon, -71.1% (active); in the test with MCF7 breast it was -56.8% (active); in the test with HCT-116 colon, -50.4% (active); in the test on HCC-2998 colon it was -85.4% (active); in the test on KM12 colon, -46.6% (active). The growth with MDA-MB-468 breast is -78.5% (active).

As to `S=C(Nc1ccc(OCc2nc3ccc(Cl)cc3[nH]2)cc1)NC1CCCCC1`, the growth in the test with SR leukemia was -27.3% (active); with RPMI-8226 leukemia it was -13.1% (active); with OVCAR-8 ovarian, -10% (active); in the test with OVCAR-5 ovarian it was -12.8% (active); with OVCAR-4 ovarian it was 10.6%; in the test on SK-OV-3 ovarian, 29.2%. Also, the growth in the test with IGROV1 ovarian was 7.22% (active); with OVCAR-3 ovarian, -3.28% (active); in the test on HS 578T breast, 14.8%; in the test with NCI/ADR-RES ovarian, -14.8% (active); with T-47D breast it was 17.3%; in the test with BT-549 breast, 13.5%. The growth was -10.4% (active) in the test with MDA-MB-435 melanoma; -7.01% (active) in the test on SW-620 colon; 0.799% (active) with MCF7 breast; -31.6% (active) with HCT-116 colon; -69.5% (active) with HCC-2998 colon; -12.5% (active) with KM12 colon. Moreover, the growth with MDA-MB-468 breast was -30.8% (active).

For `COc1ccc(-c2cc(C(=O)N=Nc3c(O)[nH]c4ccc(Cl)cc34)c3ccccc3n2)cc1`, the growth in the test on SR leukemia was 53.1%; with RPMI-8226 leukemia, 102%; with OVCAR-8 ovarian it was 22.1%; with OVCAR-5 ovarian, 42.5%; in the test with OVCAR-4 ovarian, 23.7%; in the test with SK-OV-3 ovarian it was 78.1%. The growth with IGROV1 ovarian was -18.8% (active); in the test with OVCAR-3 ovarian it was 44.2%; in the test on HS 578T breast, 77.6%; in the test on NCI/ADR-RES ovarian, 28.7%; in the test with T-47D breast it was 102%; in the test with BT-549 breast, 107%. The growth with MDA-MB-435 melanoma was 44.4%; in the test on SW-620 colon, 7.42% (active); in the test on MCF7 breast, 19.2%; in the test with HCT-116 colon it was 65.6%; in the test with HCC-2998 colon, 19.3%; in the test on KM12 colon, 28%. Further, in the test with MDA-MB-468 breast, the growth was 74.9%.

`COc1ccccc1/C=C/c1cccc(NC(=S)NCCCCN(C)C)c1`: the growth in the test on SR leukemia was -30.5% (active); in the test with RPMI-8226 leukemia, -6.58% (active); in the test with OVCAR-8 ovarian, -58.5% (active); in the test on OVCAR-5 ovarian it was -92.3% (active); in the test on OVCAR-4 ovarian, -79.7% (active); in the test with SK-OV-3 ovarian, -72.9% (active). For the same molecule, the growth in the test with IGROV1 ovarian is -82.4% (active); in the test with OVCAR-3 ovarian it was -48.8% (active); in the test with HS 578T breast it was -24.2% (active); with NCI/ADR-RES ovarian it was -62.6% (active); in the test with T-47D breast it was -58.7% (active); in the test with BT-549 breast, -60.7% (active). Further, the growth in the test with MDA-MB-435 melanoma was -91.6% (active); in the test on SW-620 colon, 5.09% (active); in the test with MCF7 breast it was -73.9% (active); in the test on HCT-116 colon, -43.4% (active); with HCC-2998 colon it was -94.1% (active); in the test on KM12 colon, -52.9% (active). The growth with MDA-MB-468 breast was -86% (active).
